The results in this text go back to PubChem BioAssay (NCATS).

The target in assay [1] is Nuclear receptor subfamily 1 group I member 3 (Homo sapiens) (UniProt Q14994). Nature of the assay: Primary qHTS for antagonist of constitutive androstane receptor (CAR) against the NCATS DSHEA and TCM libraries (AID 1794836). Also: potency is read from the fitted curve at half-maximal effect. In a few lines: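 HepG2-CYP2B6-hCAR cells, attached 5 h, given compounds plus CITCO agonist […], incubated 24 h at 37 C. Luciferase luminescence read, multiplexed with CellTiter-Fluor viability (Ex/Em 405/540 nm).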
For orientation: qHTS replaces the single test concentration by a dilution series.

Assay [2] can be described thus: KB-8-5-11 P-gp reporter qHTS against the NCATS DSHEA and TCM libraries (AID 1919977). Also: 0% is about no effect. A digest of the protocol:
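CellTiter-Glo luminescence measured viability after ~72 h exposure (37C, 5% CO2) of KB-8-5-11 cervical adenocarcinoma cells overexpressing P-gp. Colchicine was omitted during assay. Substances were tested as titrations.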

The nature of assay [3]: HepG2 viability counterscreen (readout 2: ATP content) against the NCATS DSHEA and TCM libraries (AID 1794840).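 Also: HepG2 cells exposed to substances for about 24 h; 0% is about no effect.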 In a few lines:
(§1)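 Readout 1: cellular protease activity, GF-AFC substrate (25 uM final, 30 min, fluorescence 380/510 nm). Readout 2: ATP content by CellTiter-Glo luminescence after 30 min at RT. Both follow ~24 h exposure of HepG2 cells (1,000/well) to substances.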

The nature of assay [4]: HepG2 viability counterscreen (readout 1: protease activity) against the NCATS DSHEA and TCM libraries (AID 1794841).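 Also: cells exposed to compounds for about 24 h before the protease read; 0% is about no effect.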 In a few lines:
as §1
For orientation: A counterscreen serves to expose hits that act by an unwanted route or on another target.

Assay [5] in a line: KB-3-1 P-gp reporter qHTS against the NCATS DSHEA and TCM libraries (AID 1919975). Also: 0% is about no effect. In a few lines:
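Cell viability by CellTiter-Glo luminescence following ~72 h compound exposure (concentration-response). Uses parental, non-P-gp-overexpressing KB-3-1 line, 500 cells/well in DMEM/10% FBS, attached ~4 h before dosing.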

Assay [6] can be described thus: qHTS Counterscreen for compound interference against the NCATS DSHEA and TCM libraries (AID 1919978).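 Also: compounds preincubated with 1 µM D-luciferin or buffer before detection reagent; % of control where 0% means no effect.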 The conditions noted are these: firefly luciferase detection reagent interference, luminescence. A digest of the protocol:
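With 1 uM D-luciferin or phosphate buffer only, compounds at final 19.5 nM–39.8 uM were incubated for 15 min at room temperature. Luciferase detection reagent was then added, and luminescence was measured after a further 30 min at room temperature.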

A short description of assay [7]: Dual reporter qHTS for agonist of Pregnane X Receptor (hPXR) against the NCATS DSHEA and TCM libraries: Fluorescence readout (AID 1920058). Also: 0% is about no effect. A digest of the protocol:
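In this qHTS counter-read, reporter-bearing HepG2 cells in charcoal-stripped serum received substances for approximately 24 h before viability was assessed fluorometrically with CellTiter-Fluor.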

In assay [8] the target is Nuclear receptor subfamily 1 group I member 2 (Homo sapiens) (UniProt O75469). The assay is described as follows: Dual reporter qHTS for antagonist of Pregnane X Receptor (hPXR) against the NCATS DSHEA and TCM libraries: Luminescence Readout (AID 1920060).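 Also: HepG2 cells carrying hPXR luciferase reporter stimulated with rifampicin at 2 µM; 0% is about no effect.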 In a few lines:
(§2)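 hPXR-Luc HepG2 cells exposed 24 h at 37 C to compounds with 2 uM rifampicin in antagonist mode; luciferase luminescence measured by ONE-Glo, with CellTiter-Fluor viability read beforehand.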

A short description of assay [9]: Dual reporter qHTS for antagonist of Pregnane X Receptor (hPXR) against the NCATS DSHEA and TCM libraries: Fluorescence Readout (AID 1920061). Also: 0% is about no effect. A digest of the protocol:
as §2

A short description of assay [10]: Cell Viability - BJ (AID 421; calls by dose curve;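 also: potency is read from the fitted curve at half-maximal effect; cells exposed to compound for 40 hours at 37 °C before readout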). To be noted: BJ fibroblast viability, qHTS. In a few lines: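 Normal human BJ foreskin fibroblasts, 1500/well in complete medium, treated 40 hr at 37 °C. Cellular ATP by CellTiter-Glo luminescence; normalized to DMSO and 100 uM tamoxifen, AC50 from Hill fit.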
Assay [11] in a line: Cell Viability - HepG2 (AID 433; calls by dose curve;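 also: potency is read from the fitted curve at half-maximal effect; cells exposed to compound for 40 hours; potency for ATP loss meaning cytotoxicity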). The conditions noted are these: qHTS. In a few lines:
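Cytotoxicity read as ATP loss (CellTiter-Glo luminescence) after 40 hr compound exposure of HepG2, 1500 cells/well, 37 °C. AC50 by Hill equation; 0% set by DMSO, 100% inhibition by 100 uM tamoxifen.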

Assay [12] can be described thus: Cell Viability - MRC5 (AID 434; calls by dose curve;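 also: potency is read from the fitted curve at half-maximal effect; cells exposed to compound for 40 hours at 37 °C; potency reflects cytotoxicity seen as loss of intracellular ATP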). The conditions noted are these: MRC5 lung fibroblast viability, qHTS. In a few lines:
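ATP luminescence read-out (CellTiter-Glo, 20 min RT) after 40 hr, 37 °C compound exposure of 1500 MRC5 cells/well. Data normalized to DMSO (basal) and 100 uM tamoxifen (100% inhibition); AC50 from standard Hill equation.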

In assay [13] the target is Mitogen-activated protein kinase 10 (Mus musculus) (UniProt Q61831). The assay is described as follows: JNK3 AlphaScreen Assay (AID 530; active = well fitted curve in either direction with a large enough effect, not every such curve was filed as active;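 also: kinase came from lysate of stimulated human HepG2 cells; signal reports phosphorylation of biotinylated GST-cJun 1-79 at Ser73 with 10 µM ATP; % is scaled to controls: 0 for no effect and ±100 for the full control effect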). A digest of the protocol:
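HepG2 lysate (IL-1b/TNFa pre-activated) + biotin-GST-cJun 1-79 + anti-pSer73 cJun; cpd titration, 15 min RT; ATP 10 uM start; Tris pH 7.6, MgCl2, DTT, vanadate; beads in EDTA buffer; AlphaScreen.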

Assay [14] is described as follows: Cell Viability - N2a (AID 540).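 Also: cells exposed to compound for 40 h at 37 °C; plate controls were DMSO alone for no effect and tamoxifen control for full effect; nearly all actives have a fitted effect of over 45% in size.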 To be noted: N2a mouse neuroblastoma cell viability; at 92.2 µM (top of the series). In a few lines: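 In this qHTS cytotoxicity screen, ATP-dependent luciferase luminescence reports viable N2a cells after a 40 hr compound exposure in complete culture medium. Potencies are AC50 values from standard Hill equation fits.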
A short description of assay [15]: Cell Viability - HUV-EC-C (AID 542).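 Also: cells exposed to compound for 40 hours; % is scaled to controls: 0 for no effect and ±100 for the full control effect; nearly all actives have a fitted effect of over 35% in size.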 In a few lines:
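Concentration-dependent ATP loss in HUV-EC-C cells is the measure. Exposure lasts 40 hr at 37 °C; luminescence follows CellTiter-Glo addition, and Hill fits give AC50.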

The nature of assay [16]: Cell Viability - SH-SY5Y (AID 544).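 Also: cells exposed to compound for 40 hours; 0% = DMSO alone and -100% = 100 µM tamoxifen; nearly all actives have a fitted effect of over 55% in size.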 To be noted: SH-SY5Y neuroblastoma cell viability; viability change, negative = cytotoxic: at 92.2 µM (top of the series). In a few lines:
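Quantitative HTS in SH-SY5Y neuroblastoma cells, 40 hr treatment at 37 °C, ATP content by luciferase luminescence; AC50 from Hill fits.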

Assay [17] is described as follows: Cell Viability - Renal Proximal Tubule (AID 545).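 Also: cells exposed to compound for 40 hours; 0% = DMSO only and -100% = 100 µM tamoxifen; nearly all actives have a fitted effect of over 40% in size.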 The conditions noted are these: renal proximal tubule cells viability; at 91.7 µM (top of the series), primary cells of rat origin unless noted. In a few lines: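 Viability taken as intracellular ATP (CellTiter-Glo luminescence) after 40 hr, 37 °C compound treatment of primary proximal tubule cells from rat kidney, 1000 cells/well; Hill-equation fits of qHTS concentration-response data gave AC50.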

The nature of assay [18]: qHTS Assay for Identification of Small Molecule Inducers of Hypoxia Response (AID 2120; active = well fitted curve in the direction sought with a large enough effect in the signal ratio, with a control signal flat, not every such curve was filed as active; the % refers to the signal ratio; also: 0% is about no effect). In a few lines: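 HRE-bla ME-180, 2500 cells/well, 0.5% dialyzed FBS medium; cpd titration, 17 h 37 degrees C; CCF4 2.5 h RT; Ex 405, Em 460/530 ratio -> %Activity, AC50.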
Assay [19] concerns the target Voltage-gated inwardly rectifying potassium channel KCNH2 (Homo sapiens) (UniProt Q12809). The assay is described as follows: qHTS Assay for Small Molecule Inhibitors of the Human hERG Channel Activity (AID 588834).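 Also: top concentration of the series differs between compounds; % is scaled to controls: 0 for no effect and ±100 for the full control effect; lower thallium flux fluorescence means stronger hERG block; nearly all actives have a fitted effect of over 50% in size.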 In a few lines:
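hERG block measured as reduced thallium-dye (FluxOR) fluorescence after stimulation buffer addition, read over 2 min. Cells were hERG-BacMam-transduced U2OS exposed to compound ~10 min […]; concentration-response fitted with Hill equation for AC50.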

Unmarked numbers belong to inactive results. Records with an inconclusive call do not appear. Active and inactive are the calls of the source. Unless noted, calls follow the shape of the dose curve; as a rule, active = well fitted curve in the direction sought with a large enough effect; inconclusive = small, poorly fitted or top-dose-only effect, or another doubt; inactive = no such curve, though single readings can be large; an effect the other way counts as inactive or inconclusive.

Chain of Nuclear receptor subfamily 1 group I member 2 (Homo sapiens) (O75469 whole entry, looked up): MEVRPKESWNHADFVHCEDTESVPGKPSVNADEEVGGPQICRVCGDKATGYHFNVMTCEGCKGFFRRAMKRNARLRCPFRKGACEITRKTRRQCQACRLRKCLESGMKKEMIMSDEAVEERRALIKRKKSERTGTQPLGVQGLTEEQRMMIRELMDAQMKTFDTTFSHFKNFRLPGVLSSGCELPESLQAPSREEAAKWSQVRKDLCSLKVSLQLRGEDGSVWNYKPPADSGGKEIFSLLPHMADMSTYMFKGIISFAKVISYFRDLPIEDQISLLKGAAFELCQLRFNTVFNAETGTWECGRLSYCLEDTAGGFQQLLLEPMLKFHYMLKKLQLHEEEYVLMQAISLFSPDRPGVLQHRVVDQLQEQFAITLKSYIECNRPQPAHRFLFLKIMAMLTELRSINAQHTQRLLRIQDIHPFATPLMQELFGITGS
Chain of Nuclear receptor subfamily 1 group I member 3 (Homo sapiens) (Q14994 whole entry, looked up): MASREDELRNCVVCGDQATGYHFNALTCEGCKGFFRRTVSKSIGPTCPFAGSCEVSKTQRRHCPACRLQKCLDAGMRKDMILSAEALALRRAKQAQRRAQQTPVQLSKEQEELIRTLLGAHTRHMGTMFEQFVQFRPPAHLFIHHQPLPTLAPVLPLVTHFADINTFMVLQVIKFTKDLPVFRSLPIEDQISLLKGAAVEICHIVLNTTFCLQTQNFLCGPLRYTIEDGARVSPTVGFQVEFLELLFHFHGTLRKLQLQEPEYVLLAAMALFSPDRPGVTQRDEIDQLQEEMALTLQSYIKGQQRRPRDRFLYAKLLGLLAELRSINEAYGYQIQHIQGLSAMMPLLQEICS
Chain of Voltage-gated inwardly rectifying potassium channel KCNH2 (Homo sapiens) (Q12809 whole entry, looked up): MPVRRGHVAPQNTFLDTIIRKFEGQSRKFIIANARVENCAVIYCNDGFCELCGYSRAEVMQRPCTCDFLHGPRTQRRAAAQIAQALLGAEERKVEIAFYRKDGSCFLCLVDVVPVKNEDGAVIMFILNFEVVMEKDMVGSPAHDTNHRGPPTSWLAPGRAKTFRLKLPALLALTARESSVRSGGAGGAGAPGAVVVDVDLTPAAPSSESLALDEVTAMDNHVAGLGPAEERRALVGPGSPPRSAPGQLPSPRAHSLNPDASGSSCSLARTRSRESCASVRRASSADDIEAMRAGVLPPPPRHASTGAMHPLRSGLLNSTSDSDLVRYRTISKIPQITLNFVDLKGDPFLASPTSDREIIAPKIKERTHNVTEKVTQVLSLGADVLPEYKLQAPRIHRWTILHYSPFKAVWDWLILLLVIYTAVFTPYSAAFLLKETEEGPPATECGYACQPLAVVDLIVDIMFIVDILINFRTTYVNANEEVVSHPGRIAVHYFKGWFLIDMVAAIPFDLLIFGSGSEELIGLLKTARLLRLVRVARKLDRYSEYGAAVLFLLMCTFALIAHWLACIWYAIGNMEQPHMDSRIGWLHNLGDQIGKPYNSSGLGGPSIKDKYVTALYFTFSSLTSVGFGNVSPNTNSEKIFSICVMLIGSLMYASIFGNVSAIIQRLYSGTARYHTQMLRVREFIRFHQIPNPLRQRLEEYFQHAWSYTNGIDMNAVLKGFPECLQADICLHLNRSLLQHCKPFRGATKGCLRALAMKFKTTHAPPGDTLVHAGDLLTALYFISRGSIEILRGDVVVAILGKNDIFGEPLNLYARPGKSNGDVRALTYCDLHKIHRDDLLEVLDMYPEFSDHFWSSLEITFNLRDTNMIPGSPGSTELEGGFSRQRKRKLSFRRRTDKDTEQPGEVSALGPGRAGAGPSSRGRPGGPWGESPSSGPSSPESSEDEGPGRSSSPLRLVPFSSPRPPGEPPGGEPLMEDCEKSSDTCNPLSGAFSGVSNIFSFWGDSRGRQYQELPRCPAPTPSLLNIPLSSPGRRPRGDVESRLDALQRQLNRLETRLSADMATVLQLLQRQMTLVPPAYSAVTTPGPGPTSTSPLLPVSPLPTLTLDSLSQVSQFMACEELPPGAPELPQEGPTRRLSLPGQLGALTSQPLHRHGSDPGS

`COc1cc(-c2oc3cc(O)cc(O)c3c(=O)c2O)ccc1O`: the Potency entry in [1] is “inactive”.
With `O[C@@H]1[C@@H](O)[C@H](OC/C=C/c2ccccc2)O[C@H](CO[C@@H]2OC[C@H](O)[C@H](O)[C@H]2O)[C@H]1O`, the Potency entry in [1] and in assay [2] was “inactive” throughout.
Regarding `C=C(C)C(CC=C(C)C)CC12CC(CC=C(C)C)C(C)(C)C(CC=C(C)C)(C(=O)/C(=C(\O)c3ccc(O)c(O)c3)C1=O)C2=O` (centres undefined), in assay [1], the Potency result was “inactive”.
Turning to `CC1=C2[C@H](/C=C(\C)C(=O)O)CC[C@@H](C)[C@H]2CC1`, the Potency result in assay [1] and in [2] was “inactive” in each case.
Consider `CC(=O)O[C@H]1[C@H](O[C@H]2CC[C@]34C[C@]35CC[C@]3(C)[C@@H]([C@@]6(C)CC[C@@H](C(C)(C)O)O6)[C@@H](O)C[C@@]3(C)[C@@H]5C[C@H](O[C@@H]3O[C@H](CO)[C@@H](O)[C@H](O)[C@H]3O)[C@H]4C2(C)C)OC[C@@H](O)[C@@H]1O`, for which the Potency entry in [1] was “inactive”.
Take `COC1=C[C@@]23CCN(C)[C@H](Cc4ccc(OC)c(O)c42)C3=CC1=O`: the Potency entry in assay [1] and in assay [2] was “inactive” throughout. The outcome in assay [3], in [4], in [5], in [7], in [8] and in [9] was inactive. Moreover, the max response in assay [6] is -3.14%.
In the case of `C=C[C@](C)(O)CCC=C(C)C`, the Potency result in [1] was “inactive”.
On the same count and under the same terms, in the case of `Cc1ccc(O)c(O)c1` it was “inactive”.
Take `O=c1ccc2ccc(O)cc2o1`: the Potency result in assay [1] is “inactive”.
As to `CCCCC[C@H](O)CC(=O)CCc1ccc(O)c(OC)c1`, the Potency result in [1] was “inactive”.
Turning to `O=C(/C=C/c1ccc(O)c(O)c1)OC1[C@H](O)CC(O)(C(=O)O)C[C@@H]1O` (some centres undefined), the Potency result in [1] is “inactive”.
On to `COC1=C(OC)C(=O)C(C/C=C(\C)CC/C=C(\C)CC/C=C(\C)CC/C=C(\C)CC/C=C(\C)CC/C=C(\C)CC/C=C(\C)CC/C=C(\C)CC/C=C(\C)CCC=C(C)C)=C(C)C1=O`, for which the Potency result in [1] and in assay [2] was “inactive” throughout.
As for `COc1ccc(-c2coc3cc(O[C@@H]4O[C@H](CO)[C@@H](O)[C@H](O)[C@H]4O)ccc3c2=O)cc1`, the Potency entry in assay [1] is “inactive”.
As for `O=c1cc(-c2ccc(O)cc2)oc2cc(O[C@@H]3O[C@H](CO)[C@@H](O)[C@H](O)[C@H]3O[C@@H]3OC[C@](O)(CO)[C@H]3O)cc(O)c12`, the Potency result in assay [1] and in assay [2] was “inactive” throughout.
Consider `O=C(/C=C/c1ccc(O)c(O)c1)O[C@@H]1CC(C(=O)O)=C[C@@H](O)[C@H]1O`, for which the Potency result in [1] was “inactive”.
For the molecule `C=C[C@H]1CN2CCc3c([nH]c4ccccc34)[C@H]2C[C@@H]1/C(=C\OC)C(=O)OC`, the Potency entry in assay [1] is “inactive”. The molecule was called inactive in [3], in [4], in assay [7], in assay [8] and in assay [9]. Also, the max response in [6] was -1.5%.
For `CC12CC3(O)OC(O1)C1(COC(=O)c4ccc(O)cc4)C3CC21OC1OC(CO)C(O)C(O)C1O` (centres undefined), the Potency entry in assay [1] is “inactive”.
`C=C1CC/C=C(/C)CC[C@@H]2[C@@H]1CC2(C)C`: the Potency entry in assay [1] is “inactive”.
Take `COC1=CC(=O)OC(CCc2ccccc2)C1` (centres undefined): the Potency in assay [10], in assay [11] and in assay [12] was above 92 µM each time. Moreover, the molecule was called inactive in [13], in assay [18], in [3], in [4], in [5] and in assay [7]. The result in assay [8] and in assay [9] was inactive. The figures for the activity change, negative = cytotoxicity in assay [14] and in assay [17] were -9.01% and -1.23%, respectively. In addition, the Potency entry in assay [15], in [16], in assay [19], in assay [1] and in [2] was “inactive” each time. Also, in assay [6], the max response was 2.83%.
`C=C1C[C@@]23CC[C@H]4[C@@](C)(CCC[C@@]4(C)C(=O)O[C@@H]4O[C@H](CO)[C@@H](O)[C@H](O)[C@H]4O[C@@H]4O[C@H](CO)[C@@H](O)[C@H](O)[C@H]4O)[C@@H]2CC[C@]1(O[C@@H]1O[C@H](CO)[C@@H](O)[C@H](O)[C@H]1O[C@@H]1O[C@H](CO)[C@@H](O)[C@H](O)[C@H]1O)C3`: in assay [1], the Potency entry is “inactive”.
`COC(=O)C1=CO[C@@H](C)[C@@H]2CN3CC[C@@]4(C(=O)Nc5ccccc54)[C@@H]3CC12` (some centres undefined): the Potency entry in assay [1] was “inactive”. Besides, the molecule was called inactive in assay [3], in assay [4], in assay [5], in [7], in [8] and in [9]. In assay [6], the max response is 3.44%.
Regarding `C=C[C@H]1CN2CC[C@@]3(C(=O)Nc4ccccc43)[C@@H]2C[C@@H]1/C(=C\OC)C(=O)OC`, in [1], the Potency was 3.98 µM (active). Moreover, the molecule was called inactive in assay [3], in assay [4], in assay [5], in [7], in [8] and in assay [9]. Moreover, the Potency entry in assay [2] is “inactive”. Also, in [6], the max response is -1.45%.
As to `COc1cc(/C=C/c2ccccc2)oc(=O)c1`, the Potency entry in assay [1] was “inactive”.
